# Measured values as given in PubChem BioAssay.
# The source made the active and inactive calls.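 The calls were made as follows, unless noted: active = compound that reduces growth-factor-driven endothelial tube area in a mixed cell culture, no cutoff stated; inactive = the rest.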
# What was measured:
# [1] = stimulators of nuclear beta-catenin in C2C12, primary screen, imaging, WNT3A-conditioned medium, mouse C2C12, NPC library (AID 1117326; in the data active = nuclear beta-catenin stimulation mostly above about 4.2%, no sharp cut-off; inactive = mostly below about 10%; also: reference of the scale not given here); details: stronger effect = higher value
# [2] = stimulators of insulin release from INS-1E, primary screen, cell-based, 5 mM glucose, NPC library (AID 1117329;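 active = compound raises insulin release from rat beta cells at 5 mM glucose, no numeric limit stated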; also: reference of the scale not given here); details: rat INS-1E insulin secretion, at 10 µM, stronger effect = higher value
# [3] = growth inhibition of GSK3B-pretreated HCT116 cells – cell-based, CellTiter-Glo, 0.2 to 20 µM (AID 1117336;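 active = compounds lowering colon cancer cell viability after pretreatment blocking the GSK3B kinase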); details: HCT116 viability after GSK3B inhibitor, at 20 µM, stronger effect = higher value
# [4] = inhibition of endothelial tube formation, primary screen, imaging, VEGF stimulated, CD31 staining, tube area, NPC library (AID 1117340); details: VEGF-stimulated ADSC/ECFC co-culture, at 10 µM, stronger effect = higher value
# [5] = glucagon-like peptide 1 release enhancers, primary assay, NCI-H716 cell line, NPC library (AID 1117341;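 active = compound raises GLP1 secretion from the human gut endocrine cells, with no numeric limit stated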; also: reference of the scale not given here); details: NCI-H716 cells, at 10 µM, stronger effect = higher value
# [6] = HCT116 colon cancer cell growth inhibition, primary screen, CellTiter-Glo luminescence, NPC library (AID 1117342;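 active = compounds that lower survival of HCT116 colon cancer cells in the luminescence readout, no numeric limit stated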); details: at 20 µM (top of the series)
# [7] = CellTiter-Glo luminescent readout of SW480 viability loss, NPC library primary (AID 1117343;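 active = compounds that lower viability of the colon cancer cells in the luminescence readout, with no numeric limit stated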); details: CellTiter-Glo luminescence; at 20 µM (top of the series)
# [8] = decreased DLD-1 cellular survival, CellTiter-Glo luminescent readout, NPC compound collection, primary HTS (AID 1117346;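 active = compounds that lower survival of DLD-1 colon cancer cells in the luminescence readout, no cutoff given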); details: DLD-1 viability, CellTiter-Glo luminescence; at 20 µM (top of the series)
SMILES,nuclear beta-catenin stimulation ([1]; at 10 µM),"nuclear beta-catenin stimulation ([1]; stimulation, at 2 µM)",insulin secretion stimulation [2],viability decrease [3],tube area decrease [4],GLP1 secretion stimulation [5],inhibition of viability [6],viability decrease (inhibition) [7],viability decrease (inhibition) [8]
O=C(O)Cc1ccc(CCNS(=O)(=O)c2ccc(Cl)cc2)cc1,0% (inactive),0.1%,0.2% (inactive),-5.1% (inactive),3.3% (inactive),-2.9% (inactive),-4% (inactive),1.5% (inactive),-6.1% (inactive)
N[C@H](C(=O)O)c1ccc(O)cc1,2.5% (inactive),3.1%,5.2% (inactive),-0.7% (inactive),-7.9% (inactive),-2.9% (inactive),6% (inactive),13.1% (inactive),-2.7% (inactive)
Nc1ccc(C(=O)OCC(O)CO)cc1 (configuration not stated),3.1% (inactive),3.7%,0.6% (inactive),0.9% (inactive),-15.4% (inactive),-0.9% (inactive),6.7% (inactive),-16.3% (inactive),-3.4% (inactive)
Cn1cc(C(=O)[C@@H]2CCc3nc[nH]c3C2)c2ccccc21,2.4% (inactive),-0.1%,5.1% (inactive),2.2% (inactive),17.2% (inactive),0.6% (inactive),-2.5% (inactive),11.2% (inactive),-4.05% (inactive)
CCCCCCCCCCC(CO)CCCCCCCC (configuration not stated),-0.6% (inactive),-0.4%,-0.5% (inactive),11.5% (inactive),-3.9% (inactive),-4% (inactive),5.07% (inactive),14.5% (inactive),-17.6% (inactive)
O=C(O)c1ccccn1,1.7% (inactive),0.9%,-0.2% (inactive),31.1% (inactive),-6.5% (inactive),1.3% (inactive),-1.6% (inactive),10.7% (inactive),22% (inactive)
O=C(/C=C/c1ccccc1)OCc1ccccc1,1.3% (inactive),0.1%,-0.1% (inactive),-14.9% (inactive),3% (inactive),-1.3% (inactive),5.05% (inactive),19.3% (inactive),7.4% (inactive)
O=C1c2ccccc2CCc2ccccc21,0.9% (inactive),-0.9%,2.7% (inactive),7% (inactive),-5.3% (inactive),-1.2% (inactive),4.6% (inactive),-8.4% (inactive),9.1% (inactive)
CCCCCCCCCCCCCCCC[N+](C)(C)Cc1ccccc1,38.6% (inactive),0.7%,1% (inactive),99.3% (active),109% (active),-4.3% (inactive),99.2% (active),101% (active),102% (active)
O=S(c1cc(Cl)cc(Cl)c1O)c1cc(Cl)cc(Cl)c1O,-0.5% (inactive),-1.3%,4.7% (inactive),110% (active),92.8% (active),27.8% (active),112% (active),126% (active),101% (active)
CCOC(=O)c1cccc(N)c1,-0.3% (inactive),-1.1%,1.3% (inactive),4.6% (inactive),-29.7% (inactive),-4.7% (inactive),-7.9% (inactive),35.4% (inactive),4.45% (inactive)
CC(C)[C@H]1CC[C@H](C)C[C@H]1O,-2.2% (inactive),-0.8%,2.4% (inactive),2% (inactive),-11.4% (inactive),7.7% (inactive),8.8% (inactive),17.2% (inactive),5.7% (active)
OCc1ccc(Cl)cc1Cl,2.2% (inactive),0.6%,-2% (inactive),1.6% (inactive),13.7% (inactive),-5% (inactive),-2.7% (inactive),26.9% (inactive),13.2% (inactive)
NNC(=O)CP(=O)(c1ccccc1)c1ccccc1,1.5% (inactive),0.6%,-2% (inactive),-2.45% (inactive),34.3% (inactive),1.1% (inactive),-12.6% (inactive),10% (inactive),7.2% (inactive)
O=C(OCCN1CCOCC1)c1cccnc1Nc1cccc(C(F)(F)F)c1,1.2% (inactive),-0.8%,-0.1% (inactive),42% (inactive),8.9% (inactive),3.6% (inactive),55.9% (active),62.3% (active),28.3% (inactive)
COC(=O)c1cc(Cl)ccc1NS(=O)(=O)C(F)(F)F,-1.2% (inactive),-1.2%,1.8% (inactive),17.5% (inactive),-6.9% (inactive),-0.4% (inactive),8.93% (inactive),30.2% (inactive),-4.9% (inactive)
CCN(CC)CC(=O)Oc1ccc(NC(C)=O)cc1,-0.5% (inactive),6.1%,-0.7% (inactive),0.8% (inactive),-10.3% (inactive),-0.7% (inactive),1.8% (inactive),2.2% (inactive),-9.7% (inactive)
CCN1CCN(C(=O)N[C@@H](C(=O)N[C@@H]2C(=O)N3[C@@H]2SC(C)(C)[C@H]3C(=O)O)c2ccccc2)C(=O)C1=O,0.2% (inactive),0.9%,-0.5% (inactive),-21.3% (inactive),-12.7% (inactive),-0.4% (inactive),23.9% (inactive),8.3% (inactive),-5.2% (inactive)
O=C(O)CCCC[P+](c1ccccc1)(c1ccccc1)c1ccccc1,-2.3% (inactive),-0.2%,3.5% (inactive),-11% (inactive),7.8% (inactive),2.8% (inactive),-8.2% (inactive),-3.6% (inactive),2.9% (inactive)
C[C@@H](N)C(=O)O,1.4% (inactive),0%,-2.7% (inactive),9% (inactive),15.4% (inactive),5.9% (inactive),11.2% (inactive),44.4% (inactive),20.8% (inactive)
O=C(CCCCCCCCC#CI)Oc1ccccc1,3% (inactive),0.2%,-1.7% (inactive),56% (active),13% (inactive),0.3% (inactive),-7.3% (inactive),68.3% (active),63.9% (active)
O=P(O)(O)C(Sc1ccc(Cl)cc1)P(=O)(O)O,1.7% (inactive),1.6%,3.9% (inactive),-2.7% (inactive),1% (inactive),-2.7% (inactive),4.3% (inactive),2.6% (inactive),2% (inactive)
O=S(O)CO,2.1% (inactive),0.9%,0.6% (inactive),-7.1% (inactive),9.9% (inactive),-1.1% (inactive),-0.4% (inactive),-0.9% (inactive),2.7% (inactive)
CC(C)(C)C(=O)NCCCC(=O)O,-1.1% (inactive),2.4%,2.7% (inactive),-7.9% (inactive),2% (inactive),-3.9% (inactive),-1.1% (inactive),-0.2% (inactive),-16.7% (inactive)
C=C(C)C(=O)OCC(O)CO (configuration not stated),7.5% (inactive),28.1%,2.7% (inactive),3% (inactive),-13.7% (inactive),-1.4% (inactive),1.9% (inactive),-10.3% (inactive),20.3% (inactive)
Cc1ncc(CO)c(CN)c1O,1.3% (inactive),2.3%,0.6% (inactive),4.25% (inactive),-13.4% (inactive),0.1% (inactive),-3.2% (inactive),91.3% (active),9.5% (inactive)
CCCCOCCOC(=O)c1cccnc1,1.3% (inactive),-0.3%,2.6% (inactive),-29.5% (inactive),1.8% (inactive),2.3% (inactive),-11.9% (inactive),18.6% (inactive),-20.5% (inactive)
CCN(CC)CCOc1ccccc1C(=O)CCc1ccccc1,-0.8% (inactive),-1.7%,70% (active),14.5% (inactive),0.9% (inactive),5.2% (inactive),61.9% (active),50.7% (active),23.2% (inactive)
